Bioassay records as filed in PubChem.
ELG1 repair inh: ELG1-dependent DNA repair inhibition; HEK293T ELG1-luciferase reporter, luminescence, 16 h; DNA damage induced by 5-fluorouridine; Potency, µM (top dose mostly 46.1 µM), usual class: inhibitors; 330,000 tested, 2.3% active; AID 504467; note: nearly all actives have a fitted effect of over 55% in size
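HEK293T cells expressing luciferase-tagged ELG1 (2,000/well) received 5-Fluorouridine plus compound or DMSO for 16 hr at 37 °C. Luciferase was read by ONE-Glo luminescence after 30 min at room temperature.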
Rab9 promoter act: Rab9 promoter activation; Huh7 Rab9 promoter-luciferase reporter, luminescence, 24 h; Potency, µM (top dose mostly 9.22 µM), most hits filed as activators; 320,000 tested, 2.8% active; AID 485297; note: nearly all actives have a fitted effect of over 60% in size
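Cell-based reporter: Huh7 stable for Rab9 promoter-driven luciferase, plated in reduced-serum medium with 10% FBS at 1500 cells/well, compound-treated 24 h at 37 °C, luminescence read after 10 min reagent.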
ELG1 genotoxic: inducers of genotoxicity in HEK293T ELG1-luciferase cells; AID 504466; 330,000 tested, 1.3% active; HEK293T ELG1-luciferase reporter, luminescence, 16 h; Potency, µM (series often up to 46 µM), actives largely listed as activators; note: nearly all actives have a fitted effect of over 60% in size
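Cells (2,000/well) expressing the ELG1-luciferase fusion are dosed by pin tool and kept 16 hr at 37 °C, 5% CO2. Signal comes from ONE-Glo luciferase reagent after 30 min at room temperature.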
SMN2 splice enh: enhancers of SMN2 splice variant expression. HEK293 SMN2-luciferase splicing reporter, luminescence, 30-36 h. Potency, µM (doses to about 46.1 µM), actives largely listed as activators. 210,000 tested, 2.8% active; note: nearly all actives have a fitted effect of over 55% in size
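HEK293 cells carry an SMN2 […]–luciferase reporter in which exon 7 inclusion puts luciferase in frame. Cells were plated 10-12 h before compound addition, then incubated 30-36 h at 37C. ONE-Glo luminescence was read; sodium butyrate at 4.5 mM final served as control.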
FLuc counter: firefly luciferase modulation, counter-screen for miR-21 project | 360,000 tested, 6.9% active | Potency, µM (doses to about 57.5 µM), actives largely listed as inhibitors | purified FLuc, Km substrates, luminescence inhibition | P08659 | AID 588342; note: nearly all actives have a fitted effect of over 55% in size
Target sequence (P08659 whole entry, looked up): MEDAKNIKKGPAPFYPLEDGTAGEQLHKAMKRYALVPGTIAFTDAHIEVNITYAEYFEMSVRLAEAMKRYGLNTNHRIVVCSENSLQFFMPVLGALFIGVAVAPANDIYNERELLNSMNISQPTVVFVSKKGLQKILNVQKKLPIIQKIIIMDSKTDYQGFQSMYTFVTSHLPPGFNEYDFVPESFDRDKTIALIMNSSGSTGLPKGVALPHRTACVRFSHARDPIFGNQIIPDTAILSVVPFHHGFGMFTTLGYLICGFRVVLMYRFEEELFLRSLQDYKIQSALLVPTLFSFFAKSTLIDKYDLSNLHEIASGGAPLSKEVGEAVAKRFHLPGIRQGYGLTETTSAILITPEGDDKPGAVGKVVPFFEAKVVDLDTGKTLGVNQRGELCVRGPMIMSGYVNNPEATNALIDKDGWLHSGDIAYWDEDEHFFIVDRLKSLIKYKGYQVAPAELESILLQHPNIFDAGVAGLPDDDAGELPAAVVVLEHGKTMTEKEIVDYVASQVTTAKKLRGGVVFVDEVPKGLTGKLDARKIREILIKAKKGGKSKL
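Purified P. pyralis luciferase, 10 nM final, with Km-level 10 uM D-luciferin and 10 uM ATP in 50 mM Tris acetate pH 7.5, 10 mM Mg acetate, 0.01% Tween-20, 0.05% BSA; 6-point qHTS titration about 60 µM downward; luminescence read.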
NPC1 prom act: activates the NPC1 promoter | Huh7 NPC1 promoter luciferase reporter, 24 h | Potency, µM (series often up to 9.22 µM), hits mostly activators | 320,000 tested, 2.4% active | AID 485313; note: nearly all actives have a fitted effect of over 60% in size
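In 1536-well qHTS, Huh7 cells harboring an NPC1 promoter–luciferase construct received compound for 24 h; activation was quantified by luminescence following luciferase reagent addition.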
A number is an active result; i = inactive; ? = inconclusive; nt = no result given. An excerpt weighted towards active compounds, which were near 9.4% of everything screened. Calls come from the whole dose curve; as a rule, active = well fitted curve in the direction sought with a large enough effect; inconclusive = small, poorly fitted or top-dose-only effect, or another doubt; inactive = no such curve, though single readings can be large; an effect the other way counts as inactive or inconclusive.

SMILES	ELG1 repair inh	Rab9 promoter act	ELG1 genotoxic	SMN2 splice enh	FLuc counter	NPC1 prom act
COc1ccc(C(O)C2=CCCC2=O)cc1 (stereo not given)	nt	nt	nt	i	nt	nt
O=C(CCC(=O)c1ccc(Oc2ccccc2)cc1)Nc1ccc(C(=O)O)cc1	i	i	i	nt	19µM	i
O=C(NN1C(=O)/C(=C/c2cccs2)SC1=S)c1cccnc1	i	i	i	nt	i	i
CC/C(=N\NC(=O)c1c[nH]c2ccccc12)c1cccs1	?	2.8µM	?	18µM	5.4µM	2.8µM
COc1ccc(NC(=O)Nc2ccc(F)cc2F)c(C)c1	?	i	i	i	i	i
COc1ccc(-c2nnc(SCC(=O)c3ccc([N+](=O)[O-])cc3)o2)cc1OC	nt	nt	nt	i	i	nt
c1cncc(-c2nc(-c3ccc4c(c3)OCO4)cs2)c1	?	1.58µM	?	nt	4.78µM	2.82µM
Cc1ccc(CN2CCC(CNC(=O)c3cc4ccc5cccnc5c4[nH]3)CC2)cc1	nt	nt	nt	nt	i	nt
CC(/C=C/c1ccco1)=N\NC(=O)c1cc(Cl)ccc1O	i	?	i	i	?	i
Cc1cc(=O)oc2cc(OCCCC[n+]3ccccc3)ccc12	i	i	i	nt	i	i
CCN1CCN(Cc2c(O)ccc3oc(C)c(C(=O)Nc4ccc(OC)cc4)c23)CC1	nt	nt	nt	i	i	nt
COc1cc(/C=C/C(=O)c2ccc3c(c2)OCCO3)cc(Br)c1OCC(=O)N(C)C	?	i	i	nt	12µM	i
CCn1c(SCC(=O)Nc2cccc(C)c2)nc2nc3c(cc2c1=O)COC(C)(C)C3	18.3µM	i	i	nt	i	i
Cn1nnnc1SCCCNCc1cc(Br)ccc1OCc1ccccc1	nt	nt	nt	nt	i	nt
COc1ccc(C2OC3C(CO)OC(n4cnc5c(=O)[nH]c(N)nc54)C3O2)cc1 (stereo not given)	nt	nt	nt	i	nt	nt
COc1cccc(OC)c1OCCCOc1cccc2cccnc12	?	3.2µM	i	?	17µM	?
CC1=C(c2ccc(C(C)C)cc2)S(=O)(=O)N=C1N1CCC(C(=O)NCc2ccccc2)CC1	nt	nt	nt	nt	i	nt
CCOc1ccc(NC(=O)Nc2ccccc2SC)cc1	?	?	?	nt	2.7µM	4µM
O=C(c1ccccc1)c1cnc(-c2ccc(Cl)cc2)s1	?	0.32µM	2.6µM	?	0.34µM	0.35µM
COc1ccc(NC(=O)c2ccccn2)cc1OC	?	4µM	?	?	17µM	?
Cc1nn(C)cc1/C=N/NC(=O)c1ccc2c(c1)OCO2	?	i	i	i	17µM	i
Cc1csc(NC(=O)c2cncc(Br)c2)n1	?	1.1µM	?	13µM	9.5µM	2.8µM
O=C(NCCN1CCOCC1)c1ccccc1N1C(=O)[C@@H]2Cc3c([nH]c4ccccc34)C(c3ccc(F)cc3)N2C1=O (stereo not given in full)	5.2µM	i	i	nt	i	i
COC(=O)c1ccc(C2Nc3c(C)cccc3-c3cc(C)nn32)cc1 (stereo not given)	nt	nt	nt	i	i	nt
CCC(=O)Nc1cc(-c2nc3ccccc3s2)c(Cl)cc1Cl	nt	nt	nt	i	i	nt
SMILES	ELG1 repair inh	Rab9 promoter act	ELG1 genotoxic	SMN2 splice enh	FLuc counter	NPC1 prom act
CCOc1ccc(NC(=O)Cn2c(=O)cc(C)c3c(C)nn(-c4cccc(Cl)c4C)c32)cc1	nt	nt	nt	nt	i	nt
Cc1nn(C)c(Cl)c1/C=N/OC(=O)c1ccc(F)cc1	i	i	i	i	17µM	i
Cc1ccc(C(=O)O)cc1NC(=S)NC(=O)c1ccc(-c2ccc(Cl)cc2)o1	i	i	i	nt	?	i
CCS(=O)(=O)N1CCC(c2nc(-c3ccc(C)cc3)no2)CC1	?	?	i	i	15.1µM	?
O=C(CCN1C(=O)c2ccccc2C1=O)Nc1ccc(-c2nc3ccccc3s2)cc1	?	0.398µM	10.3µM	nt	?	1.26µM
CCOc1ccc(N=C(C)C2=C(O)c3ccccc3C2=O)cc1	?	1.26µM	?	nt	1.35µM	0.794µM
CCCc1cc(C(=O)N/N=C/c2cccn2C)cs1	?	?	18µM	nt	17µM	?
CC(C)c1ccc(-c2nc3ccccc3s2)cc1	?	i	i	nt	0.076µM	i
COC(=O)/C=C/c1ccc2c(c1)OCO2	i	i	i	i	?	i
COc1cccc(NC(=O)c2ccc3c(c2)CCN3S(C)(=O)=O)c1	i	?	i	i	17µM	i
CCC(=O)Nc1ccc(/C(C)=N\NC(=O)c2ccc(C)s2)cc1	i	i	i	nt	i	i
O=C(CCC(=O)c1ccc[nH]1)c1ccc(Cl)cc1	?	1.58µM	8.2µM	?	12µM	3.16µM
Cc1nc(-c2ccc3c(c2)OCO3)cs1	?	i	i	?	15.1µM	i
COc1ccc(-c2coc3cc(OC(C)=O)cc(OC(C)=O)c3c2=O)cc1	nt	nt	nt	8.9µM	nt	nt
